TGFb inhibitor – blocks TGF-b signaling; Potency, µM (series often up to 46.1 µM), for the others: at the highest dose activity, negative = inhibition, most hits filed as inhibitors; HepG2 CAGA-GFP TGF-b/SMAD3 reporter, GFP fluorescence, 18 h; TGF-beta stimulated, 500 pg/mL final; 1.2% of 410,000 active; AID 588855; further: on the % scale 0 is the no-effect control and ±100 the full control effect; nearly all actives have a fitted effect of over 65% in size
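Using HEPG2 CAGA-GFP reporter cells at 1000 cells/well, we pinned test compounds, stimulated with recombinant TGF-beta (500 pg/mL final) and measured total well GFP after 18 h.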
ATXN viability – viability counter-screen for ATXN expression inhibitors; Potency, µM (highest dose often 56.7 µM), hits mostly cytotoxic; AID 651635; S2 cells (HEK-293 line with an ATXN2-luciferase reporter) viability, CellTiter-Fluor protease fluorescence, 24 h; 0.49% of 400,000 active; further: nearly all actives have a fitted effect of over 40% in size
HepG2 tox-1 – HepG2 cytotoxicity, counter-screen for TGF-b inhibitors | 0.76% of 410,000 active | Potency, µM (highest dose often 46.1 µM), without a hit: at the highest dose activity change, negative = cytotoxicity, hits mostly cytotoxic | HepG2 CAGA-GFP viability, ATP luminescence, 18 h
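HepG2 CAGA-GFP cells (1000/well, DMEM with 1% FBS) received compound, then TGF-beta at 500 pg/mL final, and were incubated 18 hours at 37 degrees C. Viability was read by CellTiter-Glo luminescence. Media-only wells were set as complete cell-killing and DMSO as no toxicity.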
ATXN2 expr inh – ATXN2 expression inhibition | 0.72% of 360,000 active | HEK-293 ATXN2-luciferase reporter, luminescence, 24 h | Potency, µM (titrated, usually from 57 µM), for inactives: at the highest dose activity change, negative = inhibition, most hits filed as inhibitors; further: on the % scale 0 is the no-effect control and ±100 the full control effect; nearly all actives have a fitted effect of over 55% in size
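ATXN2-luciferase reporter cells (luciferase flanked by upstream and downstream ATXN2 gene portions) were treated 24 h at 37 °C with compounds at up to 57 uM. SteadyGlo luminescence gave expression; GF-AFC fluorescence gave viability.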
TGFb confirm – TGF-b pathway inhibition, cherry-pick retest; 63% of 1,600 active; HepG2 CAGA-GFP TGF-b reporter, GFP fluorescence, 18 h; cells stimulated with TGF-beta, 500 pg/mL; shares compounds with TGFb inhibitor; Potency, µM (doses to about 46.1 µM), without a hit: at the top dose activity, negative = inhibition, most hits filed as inhibitors; further: on the % scale 0 is the no-effect control and ±100 the full control effect; nearly all actives have a fitted effect of over 65% in size
HepG2 tox-2 – toxic to HepG2 cells in TGF-b counterscreen | shares compounds with TGFb inhibitor | HepG2 CAGA-GFP viability, ATP luminescence, 18 h; cells stimulated with TGF-beta, 500 pg/mL | Potency, µM (doses to about 46.1 µM), for inactives: at the highest dose activity, negative = cytotoxicity, usual class: inhibitors | 27% of 1,600 active | AID 720535; further: on the % scale 0 is the no-effect control and ±100 the full control effect; nearly all actives have a fitted effect of over 70% in size
TGFb CCL64 inh – orthogonal confirmation of TGF-b inhibitors in CCL64 cells. shares compounds with TGFb inhibitor. Potency, µM (top dose mostly 46.1 µM), for inactives: at the top dose activity, negative = inhibition, most hits filed as inhibitors. AID 720536. 41% of 1,600 active. CCL64 CAGA-GFP reporter, TGF-b stimulated, GFP fluorescence, 18 h; further: nearly all actives have a fitted effect of over 65% in size
COP TGFb inh – validation of TGF-b inhibitors in HepG2 COP promoter reporter; 3% of 1,600 active; shares compounds with TGFb inhibitor; HepG2 COP-GFP TGF-b reporter, GFP fluorescence, 18 h; cells stimulated by added recombinant TGF-beta; Potency, µM (top dose mostly 46.1 µM), for the others: top-dose activity, negative = inhibition, actives largely listed as inhibitors; further: nearly all actives have a fitted effect of over 70% in size
* = called active by the depositor; i = inactive; ? = inconclusive; / = no result shown; [ ] = dose if it differs, or a comment. Only some compounds are listed: those with a hit (about 2.3% of all), similar ones and a draw of the others. The call rests on the fitted dose curve; in most records, active means well fitted curve in the direction sought with a large enough effect; inconclusive means small, poorly fitted or top-dose-only effect, or another doubt; inactive means no such curve, though single readings can be large; an effect the other way counts as inactive or inconclusive. Potency means the concentration at half of the fitted maximal effect.

SMILES | TGFb inhibitor | ATXN viability | HepG2 tox-1 | ATXN2 expr inh | TGFb confirm | HepG2 tox-2 | TGFb CCL64 inh | COP TGFb inh
CC1CC(C)(O)CC(C(O)CC2CC(=O)NC(=O)C2)C1=O (stereo not drawn) | 0.316µM* | ? | -2.9% | ? | 0.13µM* | ? | 0.259µM* | 35.1%
COC(=O)C1=C(c2ccc(-c3ccccc3)c(F)c2)C[C@@H]2CC[C@H]1N2C(=O)N1CCC(C)CC1 | 4.47µM* | ? | -0.3% | -34.8% | 7.31µM* | ? | 9.2µM* | 18.2%
COc1cc2cc(C(=O)N3CC(COS(C)(=O)=O)c4ccc(O)cc43)[nH]c2c(OC)c1OC (stereo not drawn) | 0.0891µM* | 0.336µM* | -91.9% | 0.299µM* | 0.0058µM* | 0.0326µM* | 0.0058µM* | 42.4%
Nc1nonc1-n1nnc(C(=O)N/N=C/c2ccc3c(c2)OCO3)c1CSc1ccccc1 | 28.8% | i | 10.4% | -16.9% | / | / | / | /
COc1ccc(NC(=O)CCOc2cc(C)ccc2C)cc1S(=O)(=O)N1CCCCC1 | -19.9% | ? | -22.0% | -24.2% | / | / | / | /
COC(=O)C1=C(c2ccc3ccccc3c2)C[C@@H]2CC[C@H]1N2C(=O)N1CCOCC1 | 12.6µM* | i | -29.3% | 0.0% | ? | -5.3% | 5.5% | 1.5%
NC(Cc1ccc(C(F)(F)F)cc1)c1csc(Nc2nncc3ccccc23)n1 (stereo not drawn) | ? | ? | -78.9% | ? | / | / | / | /
CCC1CN2CCc3cc(OC)c(OC)cc3C2CC1CC1NCCc2c1[nH]c1ccc(O)cc21 (stereo not drawn) | 0.0891µM* | ? | -9.3% | 0.0075µM* | 0.0184µM* | 1.03µM* | 0.0366µM* | 51.9%
Clc1ccc2c(N3CCNCC3)ccnc2c1 | 2.0% | i | -0.8% | -10.4% | / | / | / | /
COc1cc([C@@H]2c3cc4c(c(O)c3C[C@H]3COC(=O)[C@@H]32)OCO4)cc(OC)c1OC | ? | / | 5.1% | / | / | / | / | /
CNC(=O)Oc1cccc2ccccc12 | 1.4% | i | -1.5% | -6.9% | / | / | / | /
C=Cc1cc(OC)c2c(c1)c(=O)oc1c2cc(OC)c2c(O)ccc(C3OC(C)C(O)C(C)(O)C3O)c21 (stereo not drawn) | 1.41µM* | i | 24.4% | 1.68µM* | 0.92µM* | 1.16µM* | 2.06µM* | 6.8%
CNC(=O)O/N=C/C(C)(C)S(C)=O (stereo not drawn) | -3.1% | / | -5.1% | / | / | / | / | /
O=C(O)c1ccc2[nH]cc(CCCCN3CC=C(c4ccccc4)CC3)c2c1 | / | i | / | -2.7% | / | / | / | /
O=C(Cc1ccccc1)OCCN1CCCCC1 | ? | i | 2.1% | 5.6% | / | / | / | /
CC1=CC(C)CC(C)OC(=O)CC(c2ccc(O)cc2)NC(=O)C(Cc2c(Br)[nH]c3ccccc23)N(C)C(=O)C(C)NC(=O)C(C)C1 (stereo not drawn) | 15.8µM* | 0.015µM* | -7.9% | ? | ? | ? | 0.259µM* | 79.4%
O=C1NCN(c2ccccc2)C12CCNCC2 | 2.6% | i | 11.3% | -8.6% | / | / | / | /
